This passage reports growth results from PubChem BioAssay (NCI).

The panel holds about 83,000 compounds, 20% with a hit somewhere; the sample as a whole holds those more often.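 Plates (96-well) were seeded with cells, treated with compound at one concentration, and incubated for 48 hours before percent growth was determined.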 Values without a mark were called inactive. The calls were made as follows: active = growth percent below 10; inactive = the rest.

The subject of this experiment is HL-60(TB) leukemia. The experiment can be described thus: NCI-60 one-dose screen, 48 h (100 = growth as untreated, 0 = no growth, -100 = all killed). Particulars: 10 µM unless noted.
For `NC(=S)c1csc(CCNC(=O)c2ccccc2)n1`, the growth was 89%.

`N#CC1=C(N)Oc2c(ccc3ccccc23)C1c1ccc([N+](=O)[O-])cc1` (stereo not drawn): the growth was 69.9%.

On to `Cc1ccc(C(C)C)cc1C(=O)C[n+]1ccccc1`, for which the growth was 115%.
